D1 potentiator: potentiators of human D1 dopamine receptor | P21728 | HEK293 TREx D1 cells, calcium flux, dopamine EC20 potentiation | potentiation, % at 10 µM | 360,000 tested, 0.036% active; in the data active = potentiation above about 30%; also: 0% is about no effect
D1 antag: blocks dopamine activation of the human D1 receptor | P21728 | HEK293 TREx D1 cells, calcium flux, dopamine EC80; hits give low values | activity change, negative = inhibition, % at 10 µM | 360,000 tested, 3.2% active | AID 504652; in the data active = activity change below about -30%; also: % is scaled to controls: 0 for no effect and ±100 for the full control effect
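Tetracycline-induced HEK293 T-REx cells with force-coupled D1 receptor were loaded with a no-wash calcium dye. Compound was added after a 10 s baseline and read kinetically for 180 s; EC80 dopamine was then added and calcium flux followed another 180 s.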
D1 ag: agonists of human D1 dopamine receptor | P21728 | HEK293 T-REx D1 cells, calcium flux, agonist mode | activation, % at 2 µM | 360,000 tested, 1% active; in the data active = activation above about 30%; also: 0% is about no effect
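Tetracycline-induced HEK293 TREx D1 cells, force-coupled to calcium signalling, were dye-loaded with a no-wash calcium kit. Compound was pin-added after a 10 s baseline. Fluorescence was read kinetically at 1 cycle/s for 180 s, with calcium rises flagged as agonism.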
Eya2 phos inh: inhibitors of human Eya2 phosphatase activity. O00167. recombinant Eya2, OMFP fluorescence dephosphorylation (OMFP is methylfluorescein phosphate). Potency, µM (series often up to 76.9 µM), inactives show at the top dose activity, negative = inhibition, usual class: inhibitors. 330,000 tested, 0.006% active; also: potency is read from the fitted curve at half-maximal effect; % is scaled to controls: 0 for no effect and ±100 for the full control effect
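Eya2 protein (added as 0.2 uM solution) was preincubated with compound for 10 min at ambient temperature in 50 mM HEPES pH 7.5, 50 mM NaCl, 5 uM MgCl2, 0.05% BSA, 1 mM DTT. OMFP (added at 50 uM) then reacted 10 min; fluorescence read at 485/525 nm.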
GALK inhibitor: inhibitors of human galactokinase; 270,000 tested, 0.007% active; Purified GALK, Kinase-Glo residual ATP luminescence; Potency, µM (titrated, usually from 57.5 µM), without a hit: at the highest dose activity change, negative = inhibition, hits mostly inhibitors; AID 1868; P51570; also: potency is read from the fitted curve at half-maximal effect; % is scaled to controls: 0 for no effect and ±100 for the full control effect
Target sequence (P51570 whole entry, looked up): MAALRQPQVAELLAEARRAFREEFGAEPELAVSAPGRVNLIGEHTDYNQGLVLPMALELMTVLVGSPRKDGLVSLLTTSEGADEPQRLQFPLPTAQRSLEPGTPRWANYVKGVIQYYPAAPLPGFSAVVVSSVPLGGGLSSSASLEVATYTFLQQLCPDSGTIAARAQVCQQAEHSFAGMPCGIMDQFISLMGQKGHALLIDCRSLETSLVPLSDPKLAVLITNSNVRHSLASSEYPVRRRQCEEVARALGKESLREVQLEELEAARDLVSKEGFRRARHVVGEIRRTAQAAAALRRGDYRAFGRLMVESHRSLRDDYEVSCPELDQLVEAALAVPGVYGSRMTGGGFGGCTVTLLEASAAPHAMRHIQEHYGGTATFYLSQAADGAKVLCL
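Kinase-Glo Plus luminescence measured ATP left after a 1 h room-temperature reaction. The reaction used 5 nM GALK, 100 uM galactose and 35 uM ATP at pH 8.0 (20 mM HEPES, 5 mM MgCl2, 60 mM NaCl, 1 mM DTT, 0.01% BSA).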
USP2a block: blocks human ubiquitin-specific protease USP2a; O75604; USP2 core, Ub-CHOP2 coupled fluorogenic reporter, 485/531; Potency, µM (top dose mostly 38.3 µM), for inactives: at the highest dose activity change, negative = inhibition, hits mostly inhibitors; 330,000 tested, 0.01% active;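 also: potency is read from the fitted curve at half-maximal effect; plate controls were DMSO wells for no effect and full inhibition by NEM control for full effect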
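Deubiquitinase activity read as fluorescence (485/531 nm) after Ub-CHOP2 cleavage activates the enterokinase reporter on its substrate; USP2 core 10nM, Ub-CHOP2 and substrate 25nM each, 30min compound preincubation then 60min RT; data normalized to NEM, curves fitted.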
Starred values were filed as active, the others as inactive. A selection: hits, their analogues and other compounds. The true share with any hit is near 3.9%. Unless noted, calls follow the shape of the dose curve; as a rule, active = well fitted inhibition curve with a large enough effect; inconclusive = small, poorly fitted or top-dose-only effect, or effect the other way; inactive = flat fitted curve, though single readings scatter.

What do the screens show for `Cc1ccc(NC(=O)C(=O)NCc2ccco2)cc1`?
D1 potentiator: -2; D1 antag: -31*; D1 ag: -3

How did O=C(Nc1ccc2c(c1)OCO2)c1ccc[n+]([O-])c1 do in these assays?
D1 potentiator: 3; D1 antag: -39*; D1 ag: 0; Eya2 phos inh: 6%; GALK inhibitor: -1%; USP2a block: 0%

What do the screens show for `Cn1c(SCC(=O)NCc2ccco2)nnc1-c1ccccc1`?
D1 potentiator: -8; D1 antag: -53*; D1 ag: 1; Eya2 phos inh: -1%; GALK inhibitor: -3%; USP2a block: 3%

How did CCOC(=O)c1ccc(Nc2c(-c3ccc(O)cc3)nc3nc[nH]n23)cc1 do in these assays?
D1 potentiator: -2; D1 antag: -3; D1 ag: 0

How did COc1ccc(CN(C)CC(O)COc2ccc(-c3ccccc3)cc2)cc1OC (configuration not stated) do in these assays?
D1 potentiator: -6; D1 antag: -6; D1 ag: 43*; Eya2 phos inh: 3%; GALK inhibitor: 15%; USP2a block: 4%

What do the screens show for `O=C(NCCSCc1cccc(Cl)c1)C1CCN(S(=O)(=O)Cc2ccccc2)CC1`?
D1 potentiator: 2; D1 antag: -10; D1 ag: -2

What do the screens show for `O=C(CCN=C1NS(=O)(=O)c2ccccc21)OCC(=O)c1ccc(F)cc1`?
D1 potentiator: -6; D1 antag: -13; D1 ag: 4; Eya2 phos inh: -8%; USP2a block: 4%

What do the screens show for `CC(=O)c1cccc(NC(=O)COC(=O)c2ccc3c(c2)OCO3)c1`?
D1 antag: -31*; D1 ag: 9; Eya2 phos inh: 4%; USP2a block: 0%

What do the screens show for `CCOC(=O)CCn1cnc2onc(-c3cc(OC)ccc3Cl)c2c1=O`?
D1 potentiator: -2; D1 antag: 8; D1 ag: 1

How did CCOc1ccccc1NC(=O)C(OC(=O)C1CC1)c1ccccc1 (configuration not stated) do in these assays?
D1 potentiator: -2; D1 antag: -18; D1 ag: 30*; Eya2 phos inh: -4%; GALK inhibitor: 0%; USP2a block: 6%

What do the screens show for `O=C(CCC(=O)N1CCCC1)Nc1ccc(Cl)c(Cl)c1`?
D1 potentiator: -1; D1 antag: -33*; D1 ag: 0; Eya2 phos inh: 5%; GALK inhibitor: -3%; USP2a block: 1%

How did Cc1ccc(N2CCN(Cc3nnc(-c4ccccc4F)o3)CC2)c(C)c1 do in these assays?
D1 potentiator: -3; D1 antag: -50*; D1 ag: 11

What do the screens show for `C=CCn1c(SCC(=O)N2CCN(C(=O)c3ccco3)CC2)nc2sc(CC)cc2c1=O`?
D1 potentiator: -1; D1 antag: -32*; D1 ag: -1; Eya2 phos inh: 5%; GALK inhibitor: 3%; USP2a block: 0%

How did COc1ccc2ccccc2c1CNC(C)CCc1ccccc1 (configuration not stated) do in these assays?
D1 potentiator: -4; D1 antag: 27; D1 ag: 7; Eya2 phos inh: 8%; GALK inhibitor: 0%; USP2a block: -1%

Results for CCOC(=O)C1=C(C)NC(C)=C(C(=O)OCC)C1c1c(F)c(F)c(F)c(F)c1F ?
Eya2 phos inh: -24%

What do the screens show for `CCOC(=O)Cc1ccc(NC(=O)Nc2nnc(N3CCCCC3C)s2)cc1` (configuration not stated)?
D1 potentiator: 2; D1 antag: 6; D1 ag: 1

Results for COc1ccc(-c2cc(C(F)F)nc(-n3nc(C)cc3C)n2)cc1 ?
D1 potentiator: -14; D1 antag: -60*; D1 ag: 6; Eya2 phos inh: -6%; GALK inhibitor: 2%; USP2a block: -11%

What do the screens show for `CCOc1ccc2oc(=O)cc(CN3CCN(Cc4ccc(F)cc4)CC3)c2c1`?
D1 potentiator: -3; D1 antag: -13; D1 ag: 5

How did COC(=O)c1cccc(NC(=O)Nc2ccc(Cl)cc2Cl)c1 do in these assays?
D1 potentiator: -3; D1 antag: -43*; D1 ag: 16; Eya2 phos inh: -1%; GALK inhibitor: 0%; USP2a block: 1%

Results for Cc1nn(C)c(C)c1N1C(=O)c2cccc3c(Br)ccc(c23)C1=O ?
D1 potentiator: -16; D1 antag: -25; D1 ag: 13; Eya2 phos inh: -4%; GALK inhibitor: -3%; USP2a block: -2%

What do the screens show for `CCN1C(=S)SC(=O)C1=C1C=C(C)OC(C)=C1`?
D1 potentiator: 3; D1 antag: 6; D1 ag: 1; Eya2 phos inh: 1%; GALK inhibitor: 0%; USP2a block: 0%

Results for Cc1nc2c(-c3ccc(F)cc3)c(C)nn2c(C)c1CCC(=O)NCc1ccc(Cl)cc1 ?
D1 potentiator: -2; D1 antag: -1; D1 ag: 0

How did CC(C)(C)/C(COc1ccccc1[N+](=O)[O-])=N/O do in these assays?
D1 potentiator: 0; D1 ag: 0; Eya2 phos inh: -11%; GALK inhibitor: -2%; USP2a block: 4%

Results for Cc1[nH]c(=O)[nH]c(=O)c1S(=O)(=O)N1CCCC(C(=O)NCCc2ccc(Cl)cc2)C1 (configuration not stated) ?
D1 potentiator: -10; D1 antag: -35*; D1 ag: -3; Eya2 phos inh: 26%; GALK inhibitor: -3%; USP2a block: 2%

What do the screens show for `COc1ccccc1-n1cc(-c2ccc(Br)cc2)[nH]c1=S`?
D1 potentiator: -6; D1 antag: 12; D1 ag: 1; Eya2 phos inh: 2%; USP2a block: 2%

What do the screens show for `Cc1nccn1CCOc1ccccc1Cl`?
D1 potentiator: -7; D1 antag: -34*; D1 ag: 7; Eya2 phos inh: 5%; GALK inhibitor: -6%; USP2a block: -1%

Results for Nc1c(Cl)cc(C2=NCCn3nc4cc(C(F)(F)F)ccc4c32)cc1Cl ?
D1 potentiator: -5; D1 antag: 4; D1 ag: 6; Eya2 phos inh: -29%; USP2a block: -2%

What do the screens show for `Cc1cc(C)c(S(=O)(=O)Nc2nnc(C)s2)c(C)c1`?
D1 potentiator: -2; D1 antag: -34*; D1 ag: 3; Eya2 phos inh: -20%; GALK inhibitor: -2%; USP2a block: -5%

Results for COc1ccc(S(=O)(=O)N2CCCCCC2)cc1NC(=O)CN1C(=O)NC(C)(c2ccccc2)C1=O (configuration not stated) ?
D1 potentiator: -5; D1 antag: -31*; D1 ag: 1; Eya2 phos inh: 28%; USP2a block: 0%

How did Cn1c(SCC(=O)NC(=O)NCc2ccco2)nnc1-c1ccccc1 do in these assays?
D1 potentiator: 4; D1 antag: 5; D1 ag: 1; Eya2 phos inh: -7%; GALK inhibitor: -1%; USP2a block: 2%
